Screening results as filed in PubChem.
This is a sample that favours compounds with a hit; in the whole collection about 10% have one here.
SW480 rereplic – DNA re-replication induction in SW480 cells; AID 624297; Potency, µM (doses to about 46.1 µM), for the others: at the top dose re-replication activation, hits mostly activators; SW480 DNA re-replication, Hoechst DNA content imaging, 48 h; 1.8% of 340,000 active; note: % of control where 0% means no effect; nearly all actives have a fitted effect of over 55% in size
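Readout is total intensity of Hoechst-stained nuclei, excited at 405 nm and collected at 500-530 nm. Compound treatment lasted 48 hr at 37 C in 5% CO2 before staining.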
Gal4-VP16 FLuc – inhibits Gal4-VP16 luciferase reporter, ROR gamma counter-screen; Drosophila S2 Gal4-VP16 UAS-luciferase, luminescence, 20 h; Potency, µM (highest dose often 53.6 µM), for the others: at the highest dose activity, negative = inhibition, hits mostly inhibitors; 3.5% of 310,000 active;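 note: Gal4-VP16 expression switched on by copper sulfate through the metallothionein promoter; % is set by controls: 0 for no effect and ±100 for the full control effect; nearly all actives have a fitted effect of over 50% in size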
RORgamma inh – blocks mouse ROR gamma transcriptional activity; P51450; Drosophila S2 Gal4-RORgamma UAS-luciferase reporter, 20 h; Potency, µM (doses to about 53.6 µM), for the others: top-dose activity change, negative = inhibition, actives largely listed as inhibitors; 5.4% of 310,000 active; AID 2551; note: % is set by controls: 0 for no effect and ±100 for the full control effect; nearly all actives have a fitted effect of over 60% in size
Target sequence (P51450 whole entry, looked up, the tested form may be a part): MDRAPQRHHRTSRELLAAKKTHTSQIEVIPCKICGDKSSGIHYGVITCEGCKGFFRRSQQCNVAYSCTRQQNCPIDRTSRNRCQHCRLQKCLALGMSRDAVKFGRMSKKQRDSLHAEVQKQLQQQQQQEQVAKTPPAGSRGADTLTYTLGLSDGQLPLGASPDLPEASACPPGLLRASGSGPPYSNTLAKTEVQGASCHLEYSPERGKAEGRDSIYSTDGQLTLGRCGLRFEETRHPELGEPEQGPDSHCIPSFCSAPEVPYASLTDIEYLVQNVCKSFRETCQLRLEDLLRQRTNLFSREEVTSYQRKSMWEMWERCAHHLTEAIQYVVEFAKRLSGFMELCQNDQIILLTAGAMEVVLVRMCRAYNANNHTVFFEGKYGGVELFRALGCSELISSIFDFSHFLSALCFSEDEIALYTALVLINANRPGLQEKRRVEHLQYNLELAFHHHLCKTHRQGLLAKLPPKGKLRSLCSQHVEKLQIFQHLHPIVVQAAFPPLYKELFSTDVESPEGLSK
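Compounds are pin-transferred onto Drosophila Schneider cells expressing a copper-inducible Gal4–ROR gamma transactivation domain fusion. After 1 hr, copper sulfate is added to 700 uM final; luciferase is read 20 hr later.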
KB-3-1 cytotox – KB-3-1 parental cell cytotoxicity. KB-3-1 viability, CellTiter-Glo ATP luminescence, 72 h. Potency, µM (top dose mostly 46.1 µM), actives largely listed as cytotoxic. 1.4% of 400,000 active. AID 1347075; note: % is set by controls: 0 for no effect and ±100 for the full control effect; nearly all actives have a fitted effect of over 60% in size
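Parental KB-3-1 adenocarcinoma cells in phenol-red-free DMEM with 10% FBS were pin-treated with compounds at several concentrations, incubated 72 h at 37 °C, and viability read by CellTiter-Glo luminescence; concentration-effect curves were fitted after normalization.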
MCF10A rerep – DNA re-replication induction in MCF 10a cells. AID 624296. 2.9% of 350,000 active. MCF 10A DNA re-replication, Hoechst nuclear intensity, 48 h. Potency, µM (top dose mostly 46.1 µM), for inactives: at the top dose activity, positive = re-replication, hits mostly activators; note: % of control where 0% means no effect; nearly all actives have a fitted effect of over 50% in size
KB-V1 MDR tox – kills drug-selected multidrug resistant KB-V1 cells | KB-V1 MDR cells viability, CellTiter-Glo, 72 h | Potency, µM (highest dose often 46.1 µM), actives largely listed as cytotoxic | 3.4% of 400,000 active; note: % is set by controls: 0 for no effect and ±100 for the full control effect; nearly all actives have a fitted effect of over 60% in size
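KB-V1 MDR subline cells in DMEM (phenol-red free, 10% FBS) exposed to compounds in qHTS concentration series for 72 h at 37 degrees C. Viability read by CellTiter-Glo luminescence; concentration-effect curves fitted after normalization and correction.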
* marks the source's active call; other numbers are inactive results; i = inactive; ? = inconclusive; / = not tested or not shown; [ ] = another dose, or the depositor's remark. Calls come from the whole dose curve; as a rule, active = well fitted curve in the direction sought with a large enough effect; inconclusive = small, poorly fitted or top-dose-only effect, or another doubt; inactive = no such curve, though single readings can be large; an effect the other way counts as inactive or inconclusive. Potency is the fitted concentration of half-maximal effect.

SMILES | SW480 rereplic | Gal4-VP16 FLuc | RORgamma inh | KB-3-1 cytotox | MCF10A rerep | KB-V1 MDR tox
COc1ccc2oc3cc(C)[n+]([O-])c(-c4ccc(C)cc4)c3c2c1 | ? | -13% | 20% | ? | 16% | 5.8µM*
COc1cccc(CNC(=O)CN(C)S(=O)(=O)c2cccc3cccnc23)c1 | -1% | -12% | 13% | i | 1% | i
CCOC(=O)C1=C(C)NC2=C(C(=O)CC(c3cccs3)C2)C1c1cccs1 (centres undefined) | ? | 0% | ? | 5.8µM* | 20µM* | 15µM*
CCOc1ccc(C(=O)NC(=S)Nc2ccccc2N2CCC(C)CC2)cc1[N+](=O)[O-] | 6% | 3.2µM* | 1µM* | ? | 19% | i
Brc1ccc(-c2csc(NNC3=NCCCCC3)n2)cc1 | 3% | 14µM* | 7.1µM* | ? | ? | i
COc1ccc(/C=N/NC(=O)CCC(=O)Nc2ccc(F)cc2)c(OC)c1 | -13% | 2% | 20%[1.91 µM] | i | 3% | i
O=C(N/N=C/c1ccc([N+](=O)[O-])s1)C(O)c1ccccc1 (centres undefined) | 14% | ? | 18% | ? | ? | i
O=C(O)CCc1ccc(-c2ccccc2)n1-c1cccc(Br)c1 | / | / | / | i | / | i
O=C(NC1CCCc2ccccc21)c1ccccc1 (centres undefined) | 12% | 0% | 23% | i | 1% | i
COc1ccc(NC(=S)N2CCC(Cc3ccccc3)CC2)cc1 | -2% | ? | 8.9µM* | i | 7% | i
Cc1ccc(NC(=S)NNC(=O)c2ccccc2OC(F)F)cc1 | 16µM* | -14% | ? | i | -4% | ?
Cc1cc(C)cc(C(=O)N(Cc2nc(-c3ccc(Cl)cc3)no2)C(C)C)c1 | / | / | / | i | / | i
COc1ccc(C(=O)CN2CCN(S(=O)(=O)c3ccc(C(C)C)cc3)CC2)cc1 | / | / | / | i | / | i
Brc1cccc[n+]1Cc1ccc(C[n+]2ccccc2Br)cc1 | / | / | / | ? | / | i
Cc1cc(NC(=O)C(C)SCC(=O)N(Cc2ccccc2)c2ccccc2)no1 (centres undefined) | -442% | / | / | ? | ? | 6.5µM*
OCCNC(=S)NCc1ccccc1 | -6% | 4% | 11% | i | 1% | i
CC(Sc1nc(=O)cc(N)n1CCc1ccccc1)C(=O)Nc1ccccc1C#N (centres undefined) | / | / | / | i | / | i
Cc1c(Cl)cccc1NC(=S)NC1CCN(C(C)C)CC1 | ? | -3% | -29% | i | ? | ?
O=c1cc(CSc2ncn[nH]2)[nH]c2c(Cl)cccc12 | / | / | / | i | / | i
CC(=O)NC(c1ccco1)c1cc(F)c2cccnc2c1O (centres undefined) | 7%[9.22 µM] | / | / | ? | ? | i
CCCCCCCCc1nc(=S)[nH][nH]1 | 3% | ? | 10µM* | i | 4% | i
CCN1CCN(c2nc3c(C)cccn3c(=O)c2/C=C(\C#N)C(=O)NCCCOC)CC1 | 21µM* | 7% | -3% | i | 18µM* | i
O=C(N/C(=C\c1ccc(Br)cc1)C(=O)N1CCOCC1)c1ccc([N+](=O)[O-])cc1 | -3% | 15% | -13% | i | 24% | i
CC1(OC(=O)c2ccco2)C(=O)C2=COC(C3CC3)=CC2=C(Br)C1=O (centres undefined) | / | 1% | -5% | / | / | /
Cc1ccc(C)c(C(=O)COC(=O)c2ccccc2N2C(=O)C3C4CCC(C4)C3C2=O)c1 (centres undefined) | -1% | -2% | 4% | i | 0% | 4.1µM*
SMILES | SW480 rereplic | Gal4-VP16 FLuc | RORgamma inh | KB-3-1 cytotox | MCF10A rerep | KB-V1 MDR tox
Cc1cc(Br)ccc1SCC(=O)N1CCN(S(=O)(=O)c2ccccc2)CC1 | -2% | 7.1µM* | ? | i | 17% | ?
COc1ccc2nc(/N=C/c3c(C)[nH]n(-c4ccc(C)cc4)c3=O)sc2c1 | 1% | -8% | -71% | ? | 7% | 8.2µM*
CN(C)c1ccc(C2C=C(c3ccc(Cl)cc3OC(F)F)Nc3ncnn32)cc1 (centres undefined) | 23µM* | -2% | ? | i | 4.1µM* | 12µM*
CCOC(=O)c1sc(NC(=O)Cc2ccc(C)cc2)nc1C | 1% | -2% | 1% | i | 20% | i
Cc1ccc2[nH]c(C(=O)Nc3ccc(F)cc3)cc2c1 | ? | 16% | 10µM* | i | 7% | i
CCOC(=O)c1sc(NNC(=O)c2ccc(F)cc2)nc1C | ? | 7.1µM* | 0.71µM* | ? | 8% | i
COc1ccc2oc3cc(C)[n+]([O-])c(-c4ccc(Cl)cc4)c3c2c1 | -1% | 2% | -4% | ? | 17% | ?
Nc1nonc1-n1nnc(C(=O)N/N=C/c2ccc(OCc3ccccc3)cc2)c1CNc1ccccc1 | ? | ? | 11µM* | i | ? | i
Cc1ccc(NC(=O)COC(=O)c2c(C)nn(-c3ccccc3)c2C)cc1 | 11% | / | / | i | -1% | i
COc1c(Br)cc([N+](=O)[O-])c(OC)c1C(=O)NC(=O)Nc1cc(Cl)cc(Cl)c1 | 24% | 2% | 10% | ? | ? | 6.5µM*
N=c1ccn(CC(=O)c2ccc(-c3ccccc3)cc2)cc1 | -6% | ? | ? | 5.2µM* | 7% | i
Cc1occc1C(=O)Nc1ccc2c(c1)OCCO2 | -2% | ? | 8.9µM* | i | -1% | 13µM*
COc1ccc(NC(=O)Cn2ncc3c([nH]c4ccccc43)c2=O)cc1Cl | / | / | / | i | / | ?
CCc1cc(SC#N)cc(C)c1NC(=O)CCl | 23µM* | 0% | -44% | ? | 16µM* | i
O=S(=O)(Nc1cc(Sc2ncn[nH]2)c(O)c2ccccc12)c1ccccc1 | 10µM* | 7.1µM* | 7.9µM* | i | 1µM* | i
COc1ccc(COC(=O)N/N=C2/C[C@@H](O)[C@@H](O)[C@@H]3[C@H]4C(=O)N(c5ccc(F)cc5F)C(=O)[C@@H]4CC[C@H]23)cc1 | / | -5%[10 µM] | -3%[10 µM] | / | / | /
Cc1[nH]nc(-c2ccc(O)cc2O)c1Oc1ccccc1 | 22% | ? | ? | i | -6% | ?
